PubChem BioAssay (Tox21)
Unmarked numbers belong to inactive results. Results filed as inconclusive are left out. Entries that show only a call come without a potency. The source made the active and inactive calls. Unless noted, the call rests on the fitted dose curve; in most records, active means well fitted curve in the direction sought with a large enough effect in the repeat runs; inconclusive means weak or mixed curves; inactive means no such curve, though single readings can be large; an effect the other way counts as inactive or inconclusive.

Experiments:
[1] = qHTS assay to identify small molecule antagonists of the constitutive androstane receptor (CAR) signaling pathway - cell viability counter screen (AID 1224837); further: nearly all actives have a fitted effect of over 45% in size; further: potency means the concentration at half of the fitted maximal effect
Procedure, shortened: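 Fluorescence from CellTiter-Fluor served as the viability signal. Human hepatoma HepG2 cells stably bearing hCAR and CYP2B6-2.2kb received compound plus CITCO (50 nM final) for 23 hr.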

[2] = qHTS assay to identify small molecule antagonists of the estrogen related receptor signaling pathway with the pleiotropic PPARgamma coactivator (PGC) from Tox21 10K library - cell viability counter screen (AID 1224840; active means well fitted cell-killing curve with a large enough effect in the repeat runs, not every such curve was filed as active; further: nearly all actives have a fitted effect of over 40% in size; further: potency means the concentration at half of the fitted maximal effect)
Procedure, shortened: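 Compounds in DMSO, alongside positive and negative controls, were pinned onto PGC/ERR cells (2,000 per well). Exposure lasted 17.5 hours at 37 C, followed by a 30-minute CellTiter-Fluor incubation and fluorescence reading.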

[3] = biological target: Thyrotropin receptor (Homo sapiens) (UniProt P16473); experiment: qHTS assay to identify small molecule agonists of the thyroid stimulating hormone receptor (TSHR) signaling pathway (AID 1224843; calls by dose curve; further: nearly all actives have a fitted effect of over 45% in size)
Sequence of Thyrotropin receptor (Homo sapiens) (P16473 whole entry, looked up): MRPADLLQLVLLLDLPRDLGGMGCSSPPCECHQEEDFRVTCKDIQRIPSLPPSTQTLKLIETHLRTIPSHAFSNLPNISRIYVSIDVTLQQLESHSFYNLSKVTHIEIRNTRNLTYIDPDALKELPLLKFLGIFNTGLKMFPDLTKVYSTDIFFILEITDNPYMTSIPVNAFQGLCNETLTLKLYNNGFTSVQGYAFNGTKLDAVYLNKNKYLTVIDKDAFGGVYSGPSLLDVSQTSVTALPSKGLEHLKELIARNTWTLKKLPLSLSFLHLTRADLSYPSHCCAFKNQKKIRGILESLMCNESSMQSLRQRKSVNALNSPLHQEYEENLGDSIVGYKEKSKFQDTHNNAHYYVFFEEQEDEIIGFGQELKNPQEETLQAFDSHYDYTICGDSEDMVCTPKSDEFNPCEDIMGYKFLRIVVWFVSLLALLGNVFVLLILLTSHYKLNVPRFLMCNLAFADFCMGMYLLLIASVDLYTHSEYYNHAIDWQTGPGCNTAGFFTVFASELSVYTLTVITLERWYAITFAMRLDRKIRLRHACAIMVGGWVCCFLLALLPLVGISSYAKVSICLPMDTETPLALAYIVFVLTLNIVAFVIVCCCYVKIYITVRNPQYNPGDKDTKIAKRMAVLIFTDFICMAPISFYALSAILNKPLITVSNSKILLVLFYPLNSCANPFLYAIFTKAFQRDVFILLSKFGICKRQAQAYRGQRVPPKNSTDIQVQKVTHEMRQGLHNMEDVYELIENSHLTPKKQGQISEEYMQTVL
Procedure, shortened: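 HEK293 cells stably bearing the thyrotropin receptor were plated at 800 cells/well and challenged with compound (30 min, RT). Accumulated cAMP was quantified via cAMP-d2 competing for cryptate-tagged antibody.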

[4] = qHTS assay to identify small molecule agonists of the hypoxia (HIF-1) signaling pathway - cell viability counter screen (AID 1224844; calls by dose curve; further: nearly all actives have a fitted effect of over 50% in size; further: potency means the concentration at half of the fitted maximal effect)
Procedure, shortened: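 Luminescent ATP content (CellTiter-Glo, 30 min, room temperature) served as the viability measure in HRE-bla ME-180 cells exposed to compounds for 17 hrs in low-serum medium (0.5% dialyzed FBS).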

[5] = qHTS assay to identify small molecule agonists of H2AX (AID 1224845; active means well fitted activation curve with a large enough effect in the signal ratio in the repeat runs, not every such curve was filed as active; the % refers to the signal ratio)
Procedure, shortened: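 Phospho-H2AX Ser139 measured by HTRF (ex 320 nm; em 665 and 620 nm) after 24 hr antibody incubation. Compounds, 15 concentrations, 0.76% DMSO, were applied to CHO-K1 cells for 3hr at 37C before lysis.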

[6] = qHTS assay to identify small molecule agonists of the hypoxia (HIF-1) signaling pathway (AID 1224846; active means well fitted activation curve with a large enough effect in the signal ratio in the repeat runs, not every such curve was filed as active; the % refers to the signal ratio; further: potency means the concentration at half of the fitted maximal effect)
Procedure, shortened: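 Measured by blue/green FRET after loading CCF4-AM: beta-lactamase expressed from a hypoxia response element in ME-180 cells. Test agents were delivered in DMSO and left 17 hrs; cells had been plated 5 hrs earlier in low-serum (0.5% dialyzed FBS) medium.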

[7] = qHTS assay to identify small molecule agonists of H2AX - cell viability counter screen (AID 1224847; calls by dose curve; further: nearly all actives have a fitted effect of over 30% in size; further: potency means the concentration at half of the fitted maximal effect)
Procedure, shortened: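 Cytotoxicity counter screen in wild-type CHO-K1 cells: a 3 hr compound treatment at 37C across 15 concentrations, followed by CellTiter-Glo luminescence to gauge viable cells.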

[8] = qHTS RealTime-Glo MT Cell Viability Assay in HepG2 cells - 24 hour (AID 1224867); further: nearly all actives have a fitted effect of over 50% in size
Procedure, shortened: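 Viability was tracked continuously by NanoLuc luminescence from prosubstrate reduced by living HepG2 cells, at successive time points over 40 h of compound exposure. Cells with reagent were preincubated 5 h at 37 °C before compound addition.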

[9] = qHTS RealTime-Glo MT Cell Viability Assay in HEK293 cells - 32 hour (AID 1224868); further: nearly all actives have a fitted effect of over 50% in size; further: potency means the concentration at half of the fitted maximal effect
Procedure, shortened: (§1)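 Viability tracked continuously by luminescence as live cells reduce a prosubstrate for NanoLuc; HEK293 cells preincubated 5 h, compound-treated at 37 C, and read at 0, 8, 16, 24, 32 and 40 h.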

[10] = A CellTox Green Cytotoxicity Assay to monitor cytotoxicity in HEK293 cells - 0 hour (AID 1224869); further: nearly all actives have a fitted effect of over 50% in size; further: potency means the concentration at half of the fitted maximal effect
Procedure, shortened: (§2)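 Each value comes from one timepoint of a single continuous run in which HEK293 cells with CellTox Green were exposed to compound for up to 40 h at 37 C, dye fluorescence rising with cell death.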

[11] = qHTS RealTime-Glo MT Cell Viability Assay in HepG2 cells - 40 hour (AID 1224870); further: nearly all actives have a fitted effect of over 50% in size
Procedure, shortened: (§3)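 Real-time viability: cells seeded at 600 per well together with NanoLuc and cell-permeant prosubstrate, compounds added after 5 h incubation. Luminescence tracked at 0, 8, 16, 24, 32 and 40 h of exposure.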

[12] = A CellTox Green Cytotoxicity Assay to monitor cytotoxicity in HEK293 cells - 40 hour (AID 1224871); further: nearly all actives have a fitted effect of over 45% in size; further: potency means the concentration at half of the fitted maximal effect
Procedure, shortened: as §2

[13] = qHTS RealTime-Glo MT Cell Viability Assay in HEK293 cells - 16 hour (AID 1224872); further: nearly all actives have a fitted effect of over 50% in size; further: potency means the concentration at half of the fitted maximal effect
Procedure, shortened: as §1

[14] = qHTS RealTime-Glo MT Cell Viability Assay in HepG2 cells - 8 hour (AID 1224873); further: nearly all actives have a fitted effect of over 55% in size
Procedure, shortened: as §3

[15] = biological target: Nuclear receptor subfamily 1 group I member 3 (Homo sapiens) (UniProt Q14994); experiment: qHTS assay to identify small molecule antagonists of the constitutive androstane receptor (CAR) signaling pathway (AID 1224838);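 further: HepG2 cells stably expressing hCAR with CYP2B6 luciferase reporter stimulated by CITCO; nearly all actives have a fitted effect of over 40% in size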; further: potency means the concentration at half of the fitted maximal effect
Sequence of Nuclear receptor subfamily 1 group I member 3 (Homo sapiens) (Q14994 whole entry, looked up): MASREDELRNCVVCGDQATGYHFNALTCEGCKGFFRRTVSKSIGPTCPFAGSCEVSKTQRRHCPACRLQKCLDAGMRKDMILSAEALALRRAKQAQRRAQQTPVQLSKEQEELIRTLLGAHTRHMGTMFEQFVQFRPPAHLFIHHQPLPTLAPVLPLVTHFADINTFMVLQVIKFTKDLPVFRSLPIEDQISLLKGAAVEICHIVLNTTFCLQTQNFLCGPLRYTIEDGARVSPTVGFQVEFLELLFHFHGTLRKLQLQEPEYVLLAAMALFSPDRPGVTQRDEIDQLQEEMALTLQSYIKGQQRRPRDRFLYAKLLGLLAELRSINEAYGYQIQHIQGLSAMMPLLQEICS
Procedure, shortened: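 Quantitative HTS in double-stable HepG2-CYP2B6-hCAR cells. After 4 h plating, cells get compound (15 concentrations) and CITCO at 50 nM final, incubate 24 h at 37 C, then ONE-Glo luminescence is read.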

[16] = biological target: Nuclear receptor subfamily 1 group I member 3 (Homo sapiens) (UniProt Q14994); experiment: qHTS assay to identify small molecule agonists of the constitutive androstane receptor (CAR) signaling pathway (AID 1224839);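 further: HepG2 cells stably carrying human CAR and a CYP2B6 luciferase reporter; nearly all actives have a fitted effect of over 15% in size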
Procedure, shortened: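 Cells were plated and incubated 4 hrs, then dosed with compounds at 15 concentrations. PK11195 was added to 0.75 uM final. After 24 hrs at 37 C, luciferase luminescence was measured.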

[17] = qHTS assay to identify small molecule antagonists of the estrogen related receptor (ERR) signaling pathway from Tox21 library (AID 1224848); further: nearly all actives have a fitted effect of over 50% in size; further: potency means the concentration at half of the fitted maximal effect
Procedure, shortened: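 Reading was by luminescence 30 min after ONE-Glo addition. Before that, ERR cells at 2,000 per well had rested 6 h at 37 C/5% CO2 and then received pin-tooled compounds in DMSO for 18 h at 37 C.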

[18] = qHTS assay to identify small molecule agonists of the estrogen related receptor (ERR) signaling pathway from Tox21 library (AID 1224849; calls by dose curve; further: nearly all actives have a fitted effect of over 15% in size); settings: ERR reporter cell line, ONE-Glo luciferase, 18 h; at 92.4 µM (top of the series) unless noted
Procedure, shortened: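 We plated ERR reporter cells, waited 6 h, added compounds in DMSO by pin tool and incubated them 18 h at 37 C. ONE-Glo was then added and luminescence read after 30 min.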

[19] = qHTS assay to identify small molecule antagonists of the estrogen related receptor signaling pathway with the pleiotropic PPARgamma coactivator (PGC) from Tox21 10K library (AID 1224841; call rule not given here; further: potency means the concentration at half of the fitted maximal effect)
Procedure, shortened: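 Compound exposure ran 18 hours at 37 C in PGC/ERR cells (2,000/well) that had first rested 6 hours in a 37 C/5% CO2 incubator. Luciferase activity was then detected with One-Glo after a 30-minute room-temperature step.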

[20] = qHTS assay to identify small molecule agonists of the estrogen related receptor signaling pathway with the pleiotropic PPARgamma coactivator (PGC) from Tox21 10K library (AID 1224842); further: nearly all actives have a fitted effect of over 15% in size
Procedure, shortened: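 Luminescence from One-Glo (30 min, room temperature) measured after PGC/ERR cells had 18 h at 37 C with pinned compound (23 nL in DMSO). Cells had been seeded at 2,000 per well and pre-incubated 6 h.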

SMILES | Potency [1] | Potency [2] | Potency [3] | Potency [4] | Potency [5] | Potency [6] | Potency [7] | Potency [8] | Potency [9] | Potency [10] | Potency [11] | Potency [12] | Potency [13] | Potency [14] | Potency [15] | Potency [16] | Potency [17] | activity change, positive = activation [18] | Potency [19] | Potency [20]
CN1CCN(C)CC1 | inactive | inactive | inactive | inactive | inactive | inactive | inactive | inactive | inactive | inactive | inactive | inactive | inactive | inactive |  |  |  |  |  | 
CCN(CC)c1ccc2c(c1)Oc1cc(N(CC)CC)ccc1C21OC(=O)c2ccccc21 | 4.73 µM (active) | 8.41 µM (active) |  |  |  | inactive | 15.6 µM (active) | inactive |  | 19 µM (active) | inactive | 16.9 µM (active) |  | inactive | inactive |  |  |  |  | 
CC1=C(/C=C/C(C)=C/C=C/C(C)=C\C(=O)O)C(C)(C)CCC1 | inactive | inactive |  | 34.8 µM (active) | inactive |  |  | inactive |  | inactive | inactive |  | inactive | inactive | inactive |  |  |  |  | 
CC1(C)[C@H](C(=O)OCc2cccc(Oc3ccccc3)c2)[C@@H]1C=C(Cl)Cl | inactive | inactive | inactive | inactive | inactive | inactive | inactive | inactive | inactive | inactive | inactive | inactive | inactive | inactive |  | inactive |  |  |  | 
c1ccc(-c2nc3ccccc3[nH]2)cc1 | inactive | inactive |  | inactive | inactive | inactive | 89.8 µM (active) | inactive | 34.7 µM (active) | inactive | inactive |  | 21.9 µM (active) | inactive |  |  |  |  |  | 
C=C(C)C1CCC(C)CC1O (configuration not stated) | inactive | inactive | inactive | inactive | inactive | inactive |  | inactive | inactive | inactive | inactive | inactive | inactive | inactive |  |  |  |  |  | 
Cc1cccc2c1ccc1ccccc12 | inactive | inactive |  | inactive | inactive | inactive | inactive | inactive | inactive | inactive | inactive | inactive | inactive | inactive | inactive |  | 24.3 µM (active) | -38.7% |  | 
C=CC(=O)O[C@H]1C[C@@H]2CC[C@@]1(C)C2(C)C | inactive | inactive |  | inactive |  | inactive |  | inactive | inactive | inactive | inactive |  | inactive | inactive |  | inactive | inactive | 1.18% |  | 
Cc1ccc2n[nH]nc2c1 | inactive | inactive | inactive | inactive |  |  | inactive | inactive | inactive | inactive | inactive | inactive |  | inactive |  |  | inactive | 4.26% | inactive | inactive
C/C=C/C(=O)OCC(C)C | inactive | inactive | inactive |  | inactive | inactive | inactive | inactive | inactive | inactive | inactive | inactive |  | inactive |  |  |  |  |  | 
O=C(NCc1ncc(C(F)(F)F)cc1Cl)c1c(Cl)cccc1Cl | inactive |  |  | inactive | inactive | 15.5 µM (active) | inactive | inactive | 21.9 µM (active) | inactive | inactive |  |  | inactive |  | inactive |  |  |  | 
NC(=O)C1CO1 (configuration not stated) | inactive | inactive | inactive |  |  | inactive | inactive | inactive | inactive | inactive | inactive | inactive | inactive | inactive |  |  |  |  |  | 
COc1cc(/C=C/C(=O)CC(=O)/C=C/c2ccc(O)c(OC)c2)ccc1O | 24.5 µM (active) |  |  |  |  |  |  |  | 24.7 µM (active) | 22 µM (active) |  | 24.7 µM (active) | 24.7 µM (active) |  | 54.8 µM (active) |  | 13.8 µM (active) | -73.6% | 19.4 µM (active) | 
